The record followed here is PubChem BioAssay (EPA / NIEHS).

As a reminder, the AC50 is the concentration at which the activity in the assay is half-maximal.

Where “and” joins values, the source holds several entries; their conditions need not be identical. Equal values may be shown once. Results filed as inconclusive are left out. Calls of active or inactive are those of the source. How the source made its calls, unless noted: active means hit-call score of the fitted dose curve at least 0.9, where 1 is the maximum; inactive means score below 0.9.

The target in experiment [1] is Steroid hormone receptor ERR1 (Homo sapiens) (UniProt P11474). The experiment in a line: ATG_ERRa_TRANS: Attagene TRANS-FACTORIAL HepG2 Assay for human Estrogen-Related Receptor alpha (ERRa) (AID 2282971; active means hit-call score of the fitted dose curve at least 0.9, where 1 is the maximum). As to conditions: HepG2 Attagene TRANS reporter, ERRa transactivation. The procedure, abridged:
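HepG2 cells transiently transfected with multiplexed GAL4-UAS reporter units reading chimeric ERRa-Gal4 activity; 24 h compound exposure. Reporter mRNA measured by RT-PCR, 6-FAM labelling, HpaI digest and capillary electrophoresis; gain of signal fitted versus DMSO baseline.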

Read-out in experiment [2]: Interferon-gamma inducible Protein 10 (IP10), CXCL10 (gene 3627)
Nature of the experiment: BSK_KF3CT_IP10: BioMAP Diversity Plus: KF3CT Assay for Interferon-gamma inducible Protein 10 (IP10) Biomarker Activity (AID 2283068). The settings on record: primary human keratinocytes with fibroblasts; actives raise or lower the signal. In short, it runs like this: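 ELISA read-out of IP-10 after 24 h chemical dosing of human skin primary co-culture (keratinocytes, foreskin fibroblasts). Gain or loss of signal relative to DMSO, bidirectional curve fit.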

Read-out in experiment [3]: Interleukin-1 alpha (IL1a), IL1A (gene 3552)
Nature of the experiment: BSK_KF3CT_IL1a: BioMAP Diversity Plus: KF3CT Assay for Interleukin-1 alpha (IL1a) Biomarker Activity (AID 2283070). The settings on record: primary human keratinocytes with fibroblasts; actives raise or lower the signal. The procedure, abridged: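 Primary human keratinocyte plus foreskin fibroblast co-culture, dosed and measured at 24 h in 96-well plates. IL-1a level quantified by ELISA; bidirectional fit relative to DMSO.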

Read-out in experiment [4]: TIMP metallopeptidase inhibitor 2 (TIMP2), TIMP2 (gene 7077)
Nature of the experiment: BSK_KF3CT_TIMP2: BioMAP Diversity Plus: KF3CT Assay for TIMP metallopeptidase inhibitor 2 (TIMP2) Biomarker Activity (AID 2283071). The settings on record: primary human keratinocytes with fibroblasts; actives raise or lower the signal. In short, it runs like this:
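Co-culture of human primary keratinocytes and foreskin fibroblasts, measured 24 h after chemical dosing. TIMP-2 quantified by ELISA and fitted in both directions relative to DMSO. Cytotoxicity checked in parallel cultures by SRB total-protein staining.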

Read-out in experiment [5]: Matrix Metallopeptidase 9 (MMP9), MMP9 (gene 4318)
Nature of the experiment: BSK_KF3CT_MMP9: BioMAP Diversity Plus: KF3CT Assay for Matrix Metallopeptidase 9 (MMP9) Biomarker Activity (AID 2283074).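 On AC50: MMP9 protein level quantified by ELISA in the co-culture.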 As to conditions: primary human keratinocytes with fibroblasts; actives raise or lower the signal. The procedure, abridged: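 Human keratinocyte and foreskin fibroblast co-culture exposed to chemicals for 24 h; MMP9 biomarker measured by ELISA, bidirectional fitting relative to DMSO; cytotoxicity tracked by SRB total protein staining in parallel cultures.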

Read-out in experiment [6]: urokinase plasminogen activator (uPA), PLAU (gene 5328)
The experiment in a line: BSK_KF3CT_uPA: BioMAP Diversity Plus: KF3CT Assay for urokinase plasminogen activator (uPA) Biomarker Activity (AID 2283075). As to conditions: primary human keratinocytes with fibroblasts; actives raise or lower the signal. The procedure, abridged:
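Primary human keratinocyte/foreskin fibroblast co-culture exposed to chemical; uPA measured by ELISA at 24 h. Bidirectional fit versus DMSO, with parallel SRB total-protein staining for cytotoxicity.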

Read-out in experiment [7]: CD40, CD40 (gene 958)
Nature of the experiment: BSK_LPS_CD40: BioMAP Diversity Plus: LPS Assay for CD40 Biomarker Activity (AID 2283076). As to conditions: primary human HUVEC with PBMC; actives raise or lower the signal. The procedure, abridged:
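Primary human umbilical vein endothelial cells co-cultured with peripheral blood mononuclear cells, LPS-stimulated, were dosed with chemical and read 24 h later. CD40 levels were measured by ELISA and fitted bidirectionally against DMSO as negative control and baseline.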

Read-out in experiment [8]: E-selectin (Homo sapiens) (UniProt P16581)
Nature of the experiment: BSK_LPS_Eselectin: BioMAP Diversity Plus: LPS Assay for Eselectin Biomarker Activity (AID 2283077). The settings on record: primary human HUVEC with PBMC; actives raise or lower the signal. In short, it runs like this: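 Human umbilical vein endothelial cells co-cultured with peripheral blood mononuclear cells under LPS stimulation; E-selectin measured by ELISA 24 h after chemical dosing. Activity fitted bidirectionally against DMSO as negative control and baseline.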

Experiment [9] can be described thus: BSK_LPS_SRB: Viability Assessment in the BioMAP Diversity Plus: LPS Assay (AID 2283079).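 Further: total protein by sulforhodamine B absorbance as a cytotoxicity measure; measured one day after compound addition; fitted in both directions against DMSO so loss or gain of signal counts.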 As to conditions: primary human HUVEC with PBMC. In short, it runs like this:
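Human umbilical vein endothelial cells co-cultured with PBMC (LPS system) were dosed for 24 h. Total protein was stained with 0.1% sulforhodamine B after 10% TCA fixation, read at 560 nm, and fitted bidirectionally against DMSO baseline.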

Read-out in experiment [10]: Macrophage colony-stimulating factor (MCSF), CSF1 (gene 1435)
Nature of the experiment: BSK_LPS_MCSF: BioMAP Diversity Plus: LPS Assay for Macrophage colony-stimulating factor (MCSF) Biomarker Activity (AID 2283083). As to conditions: primary human HUVEC with PBMC; actives raise or lower the signal. The procedure, abridged: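 Human umbilical vein endothelial cells co-cultured with peripheral blood mononuclear cells were exposed to compound for 24 h. M-CSF levels were measured by ELISA, and bidirectional curve fitting used DMSO as the negative control and baseline.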

Read-out in experiment [11]: Tissue Factor, F3 (gene 2152)
Nature of the experiment: BSK_LPS_TissueFactor: BioMAP Diversity Plus: LPS Assay for Tissue Factor Biomarker Activity (AID 2283084). As to conditions: primary human HUVEC with PBMC; actives raise or lower the signal. In short, it runs like this: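 Human umbilical vein endothelial cells co-cultured with peripheral blood mononuclear cells were dosed and stimulated with LPS. Cell-surface CD142 was quantified by ELISA at 24 h. Activity was fitted bidirectionally against DMSO baseline.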

Read-out in experiment [12]: Tumor necrosis factor (Homo sapiens) (UniProt P01375)
Nature of the experiment: BSK_LPS_TNFa: BioMAP Diversity Plus: LPS Assay for Tumour Necrosis Factor alpha (TNFa) Biomarker Activity (AID 2283085).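 On AC50: TNFa protein level quantified by ELISA in the co-culture.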 The settings on record: primary human HUVEC with PBMC; actives raise or lower the signal. In short, it runs like this: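 Human umbilical vein endothelial cells co-cultured with PBMC and stimulated with LPS. TNFa was measured by ELISA 24 h after chemical dosing, fitted bidirectionally relative to DMSO.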

Read-out in experiment [13]: Vascular cell adhesion molecule 1 (VCAM1), VCAM1 (gene 7412)
The experiment in a line: BSK_LPS_VCAM1: BioMAP Diversity Plus: LPS Assay for Vascular cell adhesion molecule 1 (VCAM1) Biomarker Activity (AID 2283086). As to conditions: primary human HUVEC with PBMC; actives raise or lower the signal. The procedure, abridged: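 Human umbilical vein endothelial cells co-cultured with PBMC and stimulated with LPS; VCAM-1 measured by ELISA 24 h after dosing. Bidirectional curve fitting against DMSO baseline; cytotoxicity tracked in parallel by SRB total-protein staining.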

Read-out in a further experiment: CD38, CD38 (gene 952)
The experiment in a line: BSK_SAg_CD38: BioMAP Diversity Plus: SAg Assay for CD38 Biomarker Activity (AID 2283087). As to conditions: primary human HUVEC with PBMC; actives raise or lower the signal. The procedure, abridged: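 Human HUVEC plus PBMC co-culture stimulated with superantigen; CD38 measured by ELISA 24 h after chemical dosing. Fluorescence read-out, bidirectional fit against DMSO; cytotoxicity tracked in parallel by SRB and Alamar Blue.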

Read-out in experiment [14]: CD40, CD40 (gene 958)
The experiment in a line: BSK_SAg_CD40: BioMAP Diversity Plus: SAg Assay for CD40 Biomarker Activity (AID 2283088). As to conditions: primary human HUVEC with PBMC; actives raise or lower the signal. In short, it runs like this:
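Human umbilical vein endothelial cells co-cultured with PBMC; CD40 levels measured by ELISA with fluorescence read-out 24 h after chemical dosing. Gain or loss of signal fitted bidirectionally against DMSO baseline.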

Read-out in another experiment: CD69, CD69 (gene 969)
The experiment in a line: BSK_SAg_CD69: BioMAP Diversity Plus: SAg Assay for CD69 Biomarker Activity (AID 2283089).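 On AC50: cell surface CD69 protein quantified by ELISA with fluorescence detection.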 The settings on record: primary human HUVEC with PBMC; actives raise or lower the signal. The procedure, abridged:
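Primary human vascular co-culture (umbilical vein endothelium with peripheral blood mononuclear cells) exposed to test chemical for 24 h. CD69 levels quantified by fluorescence ELISA; DMSO served as negative control for bidirectional fitting.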

Read-out in experiment [15]: E-selectin (Homo sapiens) (UniProt P16581)
Nature of the experiment: BSK_SAg_Eselectin: BioMAP Diversity Plus: SAg Assay for Eselectin Biomarker Activity (AID 2283091). The settings on record: primary human HUVEC with PBMC; actives raise or lower the signal. In short, it runs like this:
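HUVEC co-cultured with PBMC, compound dosed then read at 24 h; E-selectin measured by ELISA. Activity fitted bidirectionally against DMSO as negative control and baseline.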

Experiment [16] can be described thus: BSK_SAg_PBMCCytotoxicity: PBMC Cytotoxicity Assessment in the BioMAP Diversity Plus: SAg Assay (AID 2283093).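 Further: PBMC viability measured as Alamar Blue reduction fluorescence at 546/580 nm; fitted both ways against DMSO so a hit may be loss or gain of signal.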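 On AC50: PBMC superantigen activated with SEB plus TSST-1 one hour after compound addition.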 The settings on record: primary human HUVEC with PBMC. The procedure, abridged: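 HUVEC/PBMC co-culture; PBMC exposed to chemical 1 h before SEB and TSST-1 activation (20 ng/mL each), incubated 90 h, then Alamar Blue 6 h, fluorescence 546/580 nm. Bidirectional fit versus DMSO baseline.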

Read-out in experiment [17]: Interleukin-8 (IL8), CXCL8 (gene 3576)
The experiment in a line: BSK_SAg_IL8: BioMAP Diversity Plus: SAg Assay for Interleukin-8 (IL8) Biomarker Activity (AID 2283094). The settings on record: primary human HUVEC with PBMC; actives raise or lower the signal. In short, it runs like this:
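Human umbilical vein endothelial cells co-cultured with PBMC, stimulated with superantigen; IL-8 measured by ELISA 24 h after chemical dosing. Bidirectional fitting versus DMSO; SRB staining in parallel cultures tracks cytotoxicity.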

Experiment [18] is described as follows: BSK_SAg_Proliferation: Cell Proliferation Assessment in the BioMAP Diversity Plus: SAg Assay (AID 2283095). The settings on record: primary human HUVEC with PBMC. The procedure, abridged:
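Human umbilical vein endothelial cells co-cultured with PBMC; sulforhodamine B total-protein staining (0.1% SRB after 10% TCA fixation, absorbance 560 nm) at 96 h in sub-confluent culture. Fitted bidirectionally against DMSO.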

Sequence of Steroid hormone receptor ERR1 (Homo sapiens) (P11474 whole entry, looked up, the tested form may be a part): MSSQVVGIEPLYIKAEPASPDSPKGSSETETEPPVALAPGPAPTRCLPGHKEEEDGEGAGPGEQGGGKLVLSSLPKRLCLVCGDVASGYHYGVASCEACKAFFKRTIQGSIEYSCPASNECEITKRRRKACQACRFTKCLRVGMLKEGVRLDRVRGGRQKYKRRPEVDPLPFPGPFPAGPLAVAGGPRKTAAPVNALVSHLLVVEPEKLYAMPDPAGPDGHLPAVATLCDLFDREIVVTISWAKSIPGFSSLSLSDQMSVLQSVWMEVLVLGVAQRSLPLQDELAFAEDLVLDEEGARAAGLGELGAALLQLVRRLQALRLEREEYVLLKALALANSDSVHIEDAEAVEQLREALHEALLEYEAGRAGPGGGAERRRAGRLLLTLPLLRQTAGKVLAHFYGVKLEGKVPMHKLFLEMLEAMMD
Sequence of Tumor necrosis factor (Homo sapiens) (P01375 whole entry, looked up): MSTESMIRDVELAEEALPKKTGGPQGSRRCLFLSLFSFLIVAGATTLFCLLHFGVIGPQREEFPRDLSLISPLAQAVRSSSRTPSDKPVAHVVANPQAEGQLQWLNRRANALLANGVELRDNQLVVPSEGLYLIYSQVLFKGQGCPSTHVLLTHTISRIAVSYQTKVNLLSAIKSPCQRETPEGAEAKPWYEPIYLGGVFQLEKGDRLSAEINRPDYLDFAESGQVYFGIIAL
Sequence of E-selectin (Homo sapiens) (P16581 whole entry, looked up): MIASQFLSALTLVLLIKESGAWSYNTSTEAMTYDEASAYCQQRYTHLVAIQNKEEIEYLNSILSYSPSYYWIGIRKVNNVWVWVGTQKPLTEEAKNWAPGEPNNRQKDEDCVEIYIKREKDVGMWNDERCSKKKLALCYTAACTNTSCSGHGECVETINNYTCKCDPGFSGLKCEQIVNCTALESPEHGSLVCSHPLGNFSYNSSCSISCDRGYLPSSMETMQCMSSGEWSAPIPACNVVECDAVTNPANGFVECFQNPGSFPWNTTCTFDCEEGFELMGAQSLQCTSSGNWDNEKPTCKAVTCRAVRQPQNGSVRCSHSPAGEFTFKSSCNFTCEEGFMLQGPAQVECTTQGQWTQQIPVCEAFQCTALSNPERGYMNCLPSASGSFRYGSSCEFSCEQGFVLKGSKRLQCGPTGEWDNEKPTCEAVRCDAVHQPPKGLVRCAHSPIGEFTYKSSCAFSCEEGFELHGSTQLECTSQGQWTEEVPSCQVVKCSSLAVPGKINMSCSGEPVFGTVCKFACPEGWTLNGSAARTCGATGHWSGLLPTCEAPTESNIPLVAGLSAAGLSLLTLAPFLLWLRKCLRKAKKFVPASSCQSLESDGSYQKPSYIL

For the compound `O=c1[nH]c(Cl)c(Cl)cc1Cl`, the outcome in experiment [1], in experiment [2], in [3], in experiment [4], in experiment [5] and in experiment [6] was inactive. Also, the outcome with CD40, CD40 (gene 958) [7] is “inactive”; in experiment [8], “inactive”; in experiment [9] it was “inactive”; in [10], “inactive”; in [11], “inactive”; in experiment [12], “inactive”. Further, the outcome was “inactive” in [13]; “inactive” with CD38, CD38 (gene 952); “inactive” with CD40, CD40 (gene 958) [14]; “inactive” in the experiment with CD69, CD69 (gene 969); “inactive” in experiment [15]; “inactive” in experiment [16]. Further, the result in experiment [17] and in experiment [18] was inactive.

As for `N#CC(c1ccccc1)c1ccccc1`, the compound was called inactive in [1].

As for `C[N+](=O)[O-]`, in [1], the outcome was inactive.

As for `CC(=O)/C=C/c1ccccc1`, the outcome in [2], in [3], in [4], in [5], in experiment [6] and in experiment [9] was inactive. The outcome was “inactive” in [11]; “inactive” in experiment [12]; “inactive” with CD38, CD38 (gene 952); “inactive” with CD40, CD40 (gene 958) [14]; “inactive” with CD69, CD69 (gene 969); “inactive” in experiment [15]. For the same compound, the outcome in [16] and in experiment [17] was inactive. The AC50 in the experiment with CD40, CD40 (gene 958) [7] was 20 µM (active); in [8], 31.1 µM (active); in [10] it was 16.9 µM (active); in experiment [13], 20 µM (active); in experiment [18] it was 13 µM (active).

`O=C1C=CC(=O)C=C1`: the concentration at half-maximal activity (AC50) was 27.8 µM (active) and 24.1 µM (active) in experiment [2]; 30.3 µM (active) and 26.4 µM (active) in experiment [3]; 28.7 µM (active) and 12.4 µM (active) in [4]; 20 µM (active) and 11.6 µM (active) in experiment [5]; 30.9 µM (active) and 30.6 µM (active) in [6]; 12.3 µM (active) and 20 µM (active) with CD40, CD40 (gene 958) [7]. For the same compound, the AC50 in experiment [8] was 26.4 µM (active) and 30.4 µM (active); in experiment [10] it was 20 µM (active) and 28.7 µM (active); in experiment [12], 31.7 µM (active) and 18.7 µM (active); in experiment [13] it was 20 µM (active); with CD38, CD38 (gene 952), 30.4 µM (active) and 25.7 µM (active); with CD40, CD40 (gene 958) [14], 29 µM (active) and 27.7 µM (active). The AC50 with CD69, CD69 (gene 969) was 20 µM (active) and 22.9 µM (active); in experiment [15], 30.7 µM (active) and 25.2 µM (active); in [16] it was 9.09 µM (active) and 7.38 µM (active); in experiment [18] it was 6.38 µM (active) and 3.38 µM (active). Besides, the result in experiment [9], in experiment [11] and in experiment [17] was inactive.
